TDP1 cell noCPT: qHTS for Inhibitors of human tyrosyl-DNA phosphodiesterase 1 (TDP1): qHTS in cells in absence of CPT. DT40 Tdp1-/- hTDP1 cells, no CPT, ATP luminescence, 48 h. Potency, µM (top dose mostly 46.2 µM), for the others: at the top dose activity change, negative = growth inhibition, hits mostly inhibitors. 420,000 tested, 15% active. AID 686978, 2013; note: nearly all actives have a fitted effect of over 55% in size
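DT40 Tdp1-/-;hTDP1 cells, no CPT (DMSO vehicle only), 400 cells/well; compounds pin-transferred; ≥48 hr, 37 °C; CellTiter-Glo 30 min RT dark, luminescence read.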
RORgamma inh: inhibitors of mouse ROR gamma transcriptional activity | 310,000 tested, 5.4% active | P51450 | AID 2551 | Drosophila S2 Gal4-RORgamma UAS-luciferase reporter, 20 h | Potency, µM (highest dose often 53.6 µM), inactives show at the highest dose activity change, negative = inhibition, hits mostly inhibitors; note: nearly all actives have a fitted effect of over 60% in size
Target sequence (P51450 whole entry, looked up, the tested form may be a part): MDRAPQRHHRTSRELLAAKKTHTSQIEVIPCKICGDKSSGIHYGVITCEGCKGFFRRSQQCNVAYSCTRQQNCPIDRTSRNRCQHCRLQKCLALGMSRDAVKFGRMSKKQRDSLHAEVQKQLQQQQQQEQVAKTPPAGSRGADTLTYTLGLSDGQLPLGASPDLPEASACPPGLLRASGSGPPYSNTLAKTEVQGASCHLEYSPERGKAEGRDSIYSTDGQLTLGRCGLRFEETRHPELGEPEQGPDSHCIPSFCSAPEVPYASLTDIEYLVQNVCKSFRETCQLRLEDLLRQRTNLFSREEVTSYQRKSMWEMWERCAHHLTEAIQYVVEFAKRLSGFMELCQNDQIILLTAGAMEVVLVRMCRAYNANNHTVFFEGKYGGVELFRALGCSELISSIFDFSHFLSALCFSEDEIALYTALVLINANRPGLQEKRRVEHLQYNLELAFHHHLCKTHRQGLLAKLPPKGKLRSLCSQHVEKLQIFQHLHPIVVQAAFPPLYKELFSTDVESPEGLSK
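Luciferase reporter read in Schneider cells carrying Gal4-RORγ (mouse) and UAS-Photinus luciferase; cells given compound 1 h before 700 uM copper sulfate induction, then incubated 20 h at ambient temperature.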
TDP1 inh: TDP1 (human) enzyme inhibition. Q9NUW8. 350,000 tested, 0.28% active. Potency, µM (doses to about 130 µM), for the others: at the top dose activity change, negative = inhibition, actives largely listed as inhibitors. recombinant TDP1, AlphaScreen DNA substrate cleavage. AID 485290; note: nearly all actives have a fitted effect of over 40% in size
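Recombinant human Tdp1 (E. coli-expressed, 1 nM final) preincubated with compounds 15 min at room temperature, then 5'-biotin/3'-phosphotyrosine-FITC DNA substrate (15 nM final) added for 5 min. AlphaScreen beads (10 ug/ml final) added 10 min; cleavage lowers signal.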
DT40 TDP1 CPT: growth inhibition of DT40 Tdp1-/-;hTDP1 cells with camptothecin (screen for TDP1 inhibitors); 420,000 tested, 12% active; Potency, µM (titrated, usually from 46.2 µM), inactives show at the top dose activity change, negative = growth inhibition, usual class: inhibitors; chicken DT40 Tdp1-/-;hTDP1 cells + 20 nM CPT, ATP luminescence, 48 h; note: nearly all actives have a fitted effect of over 55% in size
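Chicken DT40 Tdp1-/- cells stably complemented with human TDP1 were seeded at 400 cells/well in medium containing 20 nM camptothecin, exposed to pin-transferred compounds, and grown at 37 °C for at least 48 hr. Viability was read as ATP luminescence.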
Gal4-VP16 FLuc: inhibits Gal4-VP16 luciferase reporter, ROR gamma counter-screen; Drosophila S2 Gal4-VP16 UAS-luciferase, luminescence, 20 h; Potency, µM (series often up to 53.6 µM), for the others: at the top dose activity, negative = inhibition, hits mostly inhibitors; 310,000 tested, 3.5% active; AID 2546;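 note: Gal4-VP16 expression switched on by copper sulfate through the metallothionein promoter; nearly all actives have a fitted effect of over 50% in size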
* = called active by the depositor; u = inconclusive; x = no result shown; [ ] = remark or other dose. The list is not random: actives were taken first. Their share in the collection is about 19%. Calls come from the whole dose curve; as a rule, active = well fitted curve in the direction sought with a large enough effect; inconclusive = small, poorly fitted or top-dose-only effect, or another doubt; inactive = no such curve, though single readings can be large; an effect the other way counts as inactive or inconclusive. % is set by controls: 0 for no effect and ±100 for the full control effect; potency is the fitted concentration of half-maximal effect.

SMILES	TDP1 cell noCPT	RORgamma inh	TDP1 inh	DT40 TDP1 CPT	Gal4-VP16 FLuc
O=C(Nc1ccc(F)cc1)Nc1ccccc1N1CCCCC1	u	1.7%	5.5%	u	-0.7%
COc1ccc(C(=O)NCc2nnc(SCC(=O)Nc3nc4ccc(C)cc4s3)o2)cc1OC	2.31µM*	7.94µM*	2.2%	4.11µM*	7.94µM*
O=C(Nc1nccs1)c1ccc(Cl)cc1[N+](=O)[O-]	-12.1%	10µM*	6.0%	-18.7%	u
O=C(CN1CCN(c2ccccn2)CC1)Nc1cccc(S(=O)(=O)N2CCCC2)c1	16.4µM*	21.3%	1.2%	u	2.7%
CCCOc1ccc(CCCN=C(N)N)cc1Cl	2.06µM*	31.6%	1.4%	2.06µM*	-7.4%
FC(F)Oc1ccc(NC(=S)NC2CCCCCCC2)cc1	u	3.55µM*	-3.2%	u	10µM*
Cc1nc2ccccc2n1C1CC(=O)N(Cc2ccccc2)C1=O (centres undefined)	-9.2%	-28.8%	7.0%	u	6.31µM*
COc1ccc(CNC(=O)C2CCN(C(=O)c3sccc3-n3cccc3)CC2)cc1	8.9%	12.9%	4.6%	-2.8%	-7.0%
O=C1CCN(Cc2ccccc2)C=C1c1ccc2ccccc2c1	-16.7%	x	7.5%	-29.7%	x
N#Cc1cccc(-c2ccc3ncnc(N4CCNCC4)c3c2)c1	u	11.8%	x	-13.1%	-4.5%
NNC(=S)NC1CCCCCCCCCCC1	8.2µM*	0.282µM*	8.7%	u	2.82µM*
OC1(C2(O)CC(c3ccccc3)ON2)CCCCC1 (centres undefined)	18.4µM*	u	2.1%	u	11.5%
CCCCCOc1ccc(Cn2ccnc2)cc1[N+](=O)[O-]	u	u	5.5%	u	-2.6%
CCOc1ccc(Nc2nc(N)nc(CN3CCN(c4ccccc4F)CC3)n2)cc1	18.4µM*	11.2µM*	8.2%	-9.8%	-5.5%
COc1ccc(CNC(=O)c2cnn(-c3ccccc3)c2-n2cccc2)cc1OC	18.4µM*	x	2.9%	u	x
CN(C)c1nc(OCCNC(=O)Nc2ccccc2)nc(N(C)C)n1	-21.9%	23.5%	-1.0%	-4.8%	-0.4%
COc1ccc(C(=O)N2CCC[C@@]3(CCN(c4ccncc4)C3)C2)cc1	-15.0%	-3.8%	x	-0.5%	-4.2%
Cn1c(NCc2ccc3occc3c2)nc2cc(-c3ccc(F)cc3)sc2c1=O	-12.4%	x	x	-24.0%	x
COc1ccc(NC(=O)CSc2nnc(C)s2)cc1S(=O)(=O)N1CCOCC1	4.5%	x	0.1%	-6.2%	x
CCOC(=O)CSc1nc2ccc(NC(=O)c3ccc(Cl)cc3)cc2s1	u	x	2.6%	-27.0%	x
CCOc1ccc(N2C(=O)C3=C(C(c4ccc(Cl)cc4)=NCCN3)C2c2cccnc2)cc1 (centres undefined)	u	23.2%	5.3%	u	2.3%[10 µM]
Cc1ncoc1C(=O)N1CCCC(C(=O)c2ccc(Oc3ccccc3)cc2)C1 (centres undefined)	-10.3%	u	x	5.6%	u
Cc1c(C(=O)OC(C)C)sc(NC(=O)C2c3ccccc3Oc3ccccc32)c1C(=O)OC(C)C	23.1µM*	x	3.2%	23.1µM*	x
O=C(NCc1ccc(F)cc1)N[C@@H](Cc1ccccc1)C(=O)O	-12.9%	-14.9%	4.2%	0.2%	-3.3%
CCCCOc1ccc(C(=O)NC(=S)Nc2ccc(CN3CCOCC3)cc2)cc1	u	u	3.8%	u	1.0%
SMILES	TDP1 cell noCPT	RORgamma inh	TDP1 inh	DT40 TDP1 CPT	Gal4-VP16 FLuc
COc1ccc(CN2CC[C@H]3C=CC[C@@H](C(=O)NCc4cccnc4)[C@H]3C2=O)cc1OC	1.8%	x	x	13.3%	x
Cc1cc(C(F)(F)F)n2ncc(C(=O)O)c2n1	-0.8%	7.8%	3.9%	-6.8%	4.2%
CN1CCC(NC(=S)NC2CC2)CC1	-17.5%	12.5%	2.6%	12.9%	12.3%
COc1cccc(/C=N/NC(=O)c2csc(-n3nc(C)cc3C(F)(F)F)n2)c1	u	-33.4%	-1.0%	-10.3%	-1.9%
Cc1ccc2nc(NC(=O)C(NS(=O)(=O)c3cccc4nsnc34)C(C)C)sc2c1 (centres undefined)	u	u	9.2%	29.1µM*	u
CCc1ccc(NC(=O)CSc2nc3ccccc3c(=O)n2CCCC(=O)N2CCCC2)cc1	u	u	0.0%	14.6µM*	-11.0%
O=C(COc1ccc(Br)cc1)NCCCN1CCCC1=O	23.9%	x	0.8%	-10.0%	x
CC(=O)N1CCN(c2ccc(NC(=O)c3ccc([N+](=O)[O-])o3)cc2Cl)CC1	0.92µM*	-27.4%	0.8%	0.411µM*	u
Cc1cc(C)nc(N/N=C/c2cc(Br)ccc2O)n1	3.66µM*	3.16µM*	11.2%	5.17µM*	17.8µM*
CO[C@H]1C=CO[C@@]2(C)Oc3c(C)c(O)c4c(O)c(c(/C=N/N5CCN(C6CCCC6)CC5)c(O)c4c3C2=O)NC(=O)/C(C)=C\C=C[C@H](C)[C@H](O)[C@@H](C)[C@@H](O)[C@@H](C)[C@H](OC(C)=O)[C@@H]1C	2.66µM*	x	x	4.73µM*	x
CCN(Cc1cccs1)C(=O)CN1CCN(S(=O)(=O)c2ccc3c(c2)OCCCO3)CC1	u	x	0.0%	u	x
CCc1c(C)nc2nncn2c1NCc1ccccc1	16.4µM*	x	2.3%	u	x
COc1ccc(C(=O)N/C(=C\c2ccco2)C(=O)NCc2cccnc2)cc1	-20.6%	-1.2%	5.3%	-8.4%	-6.6%
COCCNC(=O)c1cccc(Nc2nc(-c3ccccc3)c3cc(Cl)ccc3n2)c1	9.2µM*	35.6%	3.4%	14.6µM*	u
CNC(=O)CSCc1c(Cl)cccc1Cl	-9.1%	-19.8%	1.1%	-14.4%	-5.7%
CCOc1ccc(NC(=O)c2ccc(NC(=S)NC3CC3)cc2)cc1	-9.3%	-37.8%	2.7%	-7.8%	-9.4%
O=Cc1c(N2CCN(c3ccccc3)CC2)nc2ccccn2c1=O	u	u	3.7%	-12.1%	3.1%
CC(C)NC(=O)Cn1nnc(-c2ccccc2)c1COc1ccc2ccccc2c1	u	x	x	14.6µM*	x
CCCCNC(=O)CSc1nc2cc3c(cc2c(=O)n1CCCC(=O)NCc1ccc2c(c1)OCO2)OCO3	-0.2%	x	-1.5%	-2.2%	x
CC(=O)N=c1sccn1CC(O)c1ccc(Br)cc1 (centres undefined)	-12.6%	-3.8%	10.6%	4.1%	-1.0%

Screening results (PubChem BioAssay)
